In PubChem BioAssay AID1159580 (chemical genetic matrix, 2015):
Screen size: about 5,500 compounds; about 2,000 (36%) were called active. Roughly 18% stayed inconclusive and do not appear here. Rule as the data show it: active = normalized growth mostly below about 0.91 (no sharp cut-off); inconclusive = no clear call, values can overlap the other calls; inactive = mostly above about 0.92. The list shows a part of the results.

Test: chemical genetic growth profiling, strain panel (AID 1159580);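 also: tested at 20 µM; growth read once vehicle control cultures reached saturation at 30 °C; 1 = growth at the plate median or of vehicle wells; lower values mean less growth of the strain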
Details: S. cerevisiae deletion strains, growth OD

Measured: normalized growth

OC(Cn1cncn1)(Cn1cncn1)c1ccc(F)cc1F
active: locus YDR137W, strain rgp1, stronger effect = lower value 0.508
inactive: locus YAL013W, strain DEP1, stronger effect = lower value 0.968 | locus YAL021C, strain ccr4, stronger effect = lower value 0.972 | locus YAL026C, strain drs2, stronger effect = lower value 0.911 | locus YAL030W, strain snc1, stronger effect = lower value 1 | locus YBL061C, strain skt5, stronger effect = lower value 0.995 | locus YBR009C, strain hhf1, stronger effect = lower value 0.998 | locus YBR021W, strain FUR4, stronger effect = lower value 0.936 | locus YBR023C, strain chs3, stronger effect = lower value 1.01 | locus YBR171W, strain sec66, stronger effect = lower value 0.971 | locus YBR229C, strain ROT2, stronger effect = lower value 1 | locus YBR231C, strain swc5, stronger effect = lower value 0.981 | locus YBR279W, strain paf1, stronger effect = lower value 1 | locus YCL011C, strain gbp2, stronger effect = lower value 1.01 | locus YCL016C, strain dcc1, stronger effect = lower value 0.987 | locus YCL029C, strain bik1, stronger effect = lower value 0.984 | locus YCL061C, strain MRC1, stronger effect = lower value 0.987 | locus YCL069W, strain vba3, stronger effect = lower value 1 | locus YCR088W, strain abp1, stronger effect = lower value 1.01 | locus YDL005C, strain med2, stronger effect = lower value 0.966 | locus YDL035C, strain GPR1, stronger effect = lower value 0.991 | locus YDL040C, strain nat1, stronger effect = lower value 1 | locus YDL074C, strain BRE1, stronger effect = lower value 1.03 | locus YDL101C, strain DUN1, stronger effect = lower value 0.993 | locus YDL134C, strain PPH21, stronger effect = lower value 1 | locus YDL185W, strain tfp1, stronger effect = lower value 0.948 | locus YDL192W, strain arf1, stronger effect = lower value 0.998 | locus YDR001C, strain nth1, stronger effect = lower value 1.01 | locus YDR069C, strain doa4, stronger effect = lower value 0.971 | locus YDR101C, strain arx1, stronger effect = lower value 1 | locus YDR150W, strain NUM1, stronger effect = lower value 0.985 | locus YDR159W, strain sac3, stronger effect = lower value 0.956 | locus YDR162C, strain NBP2, stronger effect = lower value 0.971 | locus YDR195W, strain ref2 1.1 | locus YDR297W, strain sur2, stronger effect = lower value 1 | locus YDR318W, strain mcm21, stronger effect = lower value 0.986 | locus YDR334W, strain swr1, stronger effect = lower value 0.996 | locus YDR335W, strain msn5, stronger effect = lower value 1.01 | locus YDR388W, stronger effect = lower value 1 | locus YDR392W, strain spt3, stronger effect = lower value 0.853 | locus YDR502C, strain sam2, stronger effect = lower value 0.992 | locus YEL003W, strain gim4, stronger effect = lower value 0.999 | locus YEL037C, strain rad23, stronger effect = lower value 1 | locus YEL061C, strain CIN8 (second series), stronger effect = lower value 1.01 | locus YEL061C, strain CIN8, stronger effect = lower value 0.993 | locus YER015W, strain faa2, stronger effect = lower value 1.01 | locus YER016W, strain bim1, stronger effect = lower value 1 | locus YER110C, stronger effect = lower value 0.974 | locus YER111C, strain swi4, stronger effect = lower value 0.999 | locus YER155C, strain BEM2 (second series), stronger effect = lower value 0.99 | locus YER155C, strain BEM2, stronger effect = lower value 1 | locus YER167W, strain BCK2, stronger effect = lower value 1.01 | locus YFR010W, strain ubp6, stronger effect = lower value 0.982 | locus YGL078C, strain dbp3, stronger effect = lower value 0.997 | locus YGL086W, strain mad1, stronger effect = lower value 0.997 | locus YGL167C, strain pmr1, stronger effect = lower value 1 | locus YGL173C, strain kem1, stronger effect = lower value 1.01 | locus YGL227W, strain vid30, stronger effect = lower value 1.01 | locus YGL240W, strain doc1, stronger effect = lower value 0.995 | locus YGL248W, strain PDE1, stronger effect = lower value 1.02 | locus YGL253W, strain hxk2, stronger effect = lower value 0.99 | locus YGR078C, strain PAC10, stronger effect = lower value 1.02 | locus YGR135W, strain pre9, stronger effect = lower value 0.979 | locus YGR252W, strain gcn5, stronger effect = lower value 1 | locus YHR013C, strain ard1, stronger effect = lower value 0.957 | locus YHR027C, strain rpn1, stronger effect = lower value 1.01 | locus YHR030C, strain SLT2, stronger effect = lower value 0.987 | locus YHR079C, strain IRE1 (second series), stronger effect = lower value 0.985 | locus YHR094C, strain hxt1, stronger effect = lower value 1.01 | locus YHR129C, strain ARP1, stronger effect = lower value 1 | locus YHR142W, strain chs7, stronger effect = lower value 1 | locus YHR200W, strain rpn10, stronger effect = lower value 0.961 | locus YIL066C, strain RNR3, stronger effect = lower value 1 | locus YIL073C, strain SPO22, stronger effect = lower value 0.943 | locus YIL125W, strain kgd1, stronger effect = lower value 1.01 | locus YIR030C, strain dcg1, stronger effect = lower value 0.997 | locus YJL092W, strain hpr5, stronger effect = lower value 0.998 | locus YJL095W, strain BCK1 (second series), stronger effect = lower value 1 | locus YJL095W, strain BCK1, stronger effect = lower value 1.07 | locus YJL115W, strain asf1, stronger effect = lower value 0.996 | locus YJL129C, strain trk1, stronger effect = lower value 1.06 | locus YJL134W, strain LCB3, stronger effect = lower value 0.994 | locus YJL154C, strain vps35, stronger effect = lower value 1.01 | locus YJL164C, strain tpk1, stronger effect = lower value 0.992 | locus YJL166W, strain qcr8, stronger effect = lower value 1 | locus YJL168C, strain set2, stronger effect = lower value 0.992 | locus YJL187C, strain SWE1 (second series), stronger effect = lower value 1.03
